Rows were chosen to be rich in hits. Some 4.1% of all compounds tested hit in one or more screens of this group.
GDH-TPI inh: GDH-TPI coupling enzyme inhibitors, primary screen, artefact control for M. tuberculosis FBA inhibitor project, biochemical, absorbance, full deck | GDH-TPI coupled enzyme counterscreen, NADH absorbance | inhibition, % at 4.8 µM | 1.2% of 360,000 active | AID 588335, 2011; in the data active = inhibition above about 30%;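 also: 0% = DMSO wells and 100% = wells lacking the enzyme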
BH1578 lux ind: inducers of Vibrio cholerae quorum light production without autoinducers, primary screen, BH1578 luxS cqsA deficient, single point; V. cholerae BH1578 lux reporter, luminescence, 6 h; activation, % at 18.7 µM; 0.16% of 350,000 active; in the data active = activation mostly above about 9.7%, no sharp cut-off
Mtb UGM inh: M. tuberculosis UGM enzyme inhibitors, primary screen, biochemical, fluorescence polarization, single point. AID 504406, 2011. UDP-galactopyranose mutase (Mycobacterium tuberculosis (strain ATCC 25618 / H37Rv)), …. purified UGM, fluorescence polarization probe displacement. 0.06% of 320,000 active. inhibition, % at 10 µM; in the data active = inhibition above about 10%, passing the limit was not always enough
Target sequence (P9WIQ1 whole entry, looked up): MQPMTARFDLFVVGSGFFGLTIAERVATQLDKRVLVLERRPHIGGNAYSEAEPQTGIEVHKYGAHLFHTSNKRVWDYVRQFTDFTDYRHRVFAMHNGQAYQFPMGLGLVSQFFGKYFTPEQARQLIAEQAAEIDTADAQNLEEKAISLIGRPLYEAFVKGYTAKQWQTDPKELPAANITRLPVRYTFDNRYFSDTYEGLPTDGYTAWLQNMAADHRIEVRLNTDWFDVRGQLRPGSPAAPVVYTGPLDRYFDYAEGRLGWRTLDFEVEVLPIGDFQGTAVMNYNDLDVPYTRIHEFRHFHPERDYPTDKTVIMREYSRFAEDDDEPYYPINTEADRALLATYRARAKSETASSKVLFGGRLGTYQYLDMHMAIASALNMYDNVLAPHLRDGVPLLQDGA
Rv3671c protease: Rv3671c serine protease inhibitors, primary screen, biochemical, fluorescence polarization, M. tuberculosis H37Rv. P9WHR9. inhibition, % at 5.96 µM. 0.048% of 320,000 active. AID 2606, 2010; in the data active = inhibition above about 38%;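 also: extracellular domain of Rv3671c used as enzyme; 0% = enzyme with DMSO and 100% = no enzyme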
Mtb FBA inh: Mtb FBA enzyme inhibitors, primary screen, biochemical, fluorescence, strain H37Rv; Fructose-bisphosphate aldolase (Mycobacterium tuberculosis (strain ATCC 25618 / H37Rv)), …; purified M. tuberculosis FBA, fluorescence read-out; inhibition, % at 1 µM; 2.3% of 360,000 active; AID 588726, 2011; in the data active = inhibition above about 27%;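 also: 0% = vehicle and 100% = reference inhibitor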
RecA splice inh: Mtb RecA intein splicing inhibitors, primary screen, biochemical, fluorescence, HTS. cell-free RecA intein splicing. inhibition, % (test concentration not listed). 0.75% of 290,000 active. AID 2221, 2009; in the data active = inhibition above about 30%;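 also: 0% = vehicle wells and 100% = reference inhibitor control wells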
Starred values were filed as active, the others as inactive; i = inactive; / = not tested or not shown; + = active, no number.

SMILES	GDH-TPI inh	BH1578 lux ind	Mtb UGM inh	Rv3671c protease	Mtb FBA inh	RecA splice inh
O=c1[nH]ncc(N/N=C/c2ccccc2)c1Cl	79.7*	-4.2	/	2.7	0.4	0.3
CCCCc1cc(=O)oc2cc(OCC(=O)Nc3cccnc3)c(Cl)cc12	0.0	i	0.4	-1.4	-1.2	-0.5
COc1cc(/C=C2\NC(=S)NC2=O)ccc1OCc1cccc(C(=O)O)c1	32.2*	0.3	3.0	-5.5	2.3	0.8
CCCCNC(=O)c1ccc(Cc2cn(C)c3ccccc23)nc1	9.3	1.1	/	/	1.2	/
Cc1c(N=C2NN=C(c3c[nH]c4ccccc34)CS2)c(=O)n(-c2ccccc2)n1C	50.0*	i	-0.2	-2.8	0.3	-0.6
COc1ccc(-c2cc(C(=O)N3CCCCCC3)c3cc(C)ccc3n2)cc1	10.9	-0.4	-0.7	-9.2	152.9*	1.4
O=C(N/N=C/c1cc(Br)c(Br)o1)c1ccc2c(c1)OCCO2	13.8	-0.3	2.4	2.1	-2.7	8.4
CC(c1nccs1)N(C)c1nc2nonc2nc1NC1CC1 (centres undefined)	32.9*	-0.8	-0.3	-8.4	-2.1	-1.4
CC1CCCC(NC(=O)CCNC(=O)c2ccccc2Cl)C1C (centres undefined)	-2.9	-1.4	-0.2	-10.3	0.1	-1.3
Clc1ccc(SCc2nc3ccccc3[nH]2)cc1	-5.6	i	-1.7	-6.7	2.1	3.6
COc1ccc(CNC(=O)C2CCN(C(=O)[C@@H](CC(C)C)NC(=O)OC(C)(C)C)CC2)cc1	-3.2	16.7*	/	/	3.4	0.5
COc1cc(S(=O)(=O)N2CCOCC2)cc(C(=O)OCC(=O)NCc2ccco2)c1OC	13.1	i	1.8	-4.0	-0.7	/
Cc1ccc2c(c1)N(CC(=O)NCCCN1CC(C)CC(C)C1)C(=O)c1cccnc1O2 (centres undefined)	-3.0	1.1	0.9	5.4	2.4	0.3
COc1ccc(-c2cc(C(=O)N3CCCCC3)c3ccccc3n2)cc1	12.2	-0.6	3.9	-1.2	128.0*	3.1
CC(=O)COc1ccc2c3c(c(=O)oc2c1C)CCCCC3	16.2	i	2.4	9.1	115.2*	-0.4
Cc1ccc(/C=N/Nc2nc3ccccc3s2)o1	55.9*	-0.3	-1.3	-0.2	-4.4	-2.2
Cc1ccc(S(=O)(=O)Nc2cccc(C(=O)NCc3ccccn3)c2)cc1F	-9.3	-0.1	-2.0	4.1	-3.8	-2.6
COc1ccc(C2CC(c3cccc([N+](=O)[O-])c3)=NN2/C(C)=C/C(C)=O)cc1 (centres undefined)	-4.9	i	/	/	-0.8	/
O=C(O)c1ccccc1NS(=O)(=O)c1ccc(N/N=C/c2ccc(O)c(O)c2)c([N+](=O)[O-])c1	46.3*	0.7	/	/	1.5	/
COC(=O)c1ccc(N2CCN(C)CC2)c(NC(=O)c2cccs2)c1	0.8	-0.3	-0.4	4.0	-2.2	/
COC(=O)C1C(OC)=CC(=O)C2CCCCC21 (centres undefined)	10.6	/	/	/	1.6	/
O=C(CN1CCN(Cc2ccccc2Cl)CC1)N/N=C/C=C/c1ccco1	61.4*	i	-0.1	0.7	-2.2	0.8
CN(C)c1ccc(/C=N/NC(=O)c2cc(-c3ccc4c(c3)OCO4)n[nH]2)cc1	36.0*	-0.4	1.8	3.9	2.6	4.2
COc1cc2c(cc1CNC[C@H]1O[C@@H](n3ccc(N)nc3=O)[C@H](O)[C@@H]1O)OCO2	-1.4	-2.1	/	/	1.1	/
c1ccc(-c2c3ccccc3nc3[nH]c4ccccc4c23)cc1	13.4	-1.1	0.5	-17.9	31.4*	-3.6
SMILES	GDH-TPI inh	BH1578 lux ind	Mtb UGM inh	Rv3671c protease	Mtb FBA inh	RecA splice inh
CSc1nc2nccc(-c3ccc(Oc4ccccc4)cc3)n2n1	20.4	1.0	1.2	-2.1	4.3	/
CN(C)c1ccc(/C=N/N2CCN(c3ccccn3)CC2)cc1	39.3*	i	1.0	0.9	-3.0	-2.2
O=C(c1c[nH]c(C(=O)C(Cl)(Cl)Cl)c1)c1ccc(F)cc1F	-4.4	i	-1.3	5.0	-1.9	33.8*
Cc1ccc(SCC(=O)NC2CCCCCC2)cc1	2.4	-0.1	-0.2	-3.3	0.2	/
CN1/C(=C\C(=O)COC(=O)Cn2nnc(-c3ccccc3)n2)C(C)(C)c2ccccc21	33.6*	-0.7	3.2	-46.0	1.2	5.8
CC(C)Oc1ccc(F)cc1-c1cc(C(=O)NCc2cccs2)[nH]n1	-10.8	-5.0	/	/	-0.1	/
CCCc1cc(=O)oc2c(C)c(O[C@@H]3O[C@H](CO)[C@@H](O)[C@H](O)[C@H]3O)ccc12	12.0	i	0.4	5.9	2.9	-0.4
Cc1cc(C(C)(C)C)cc(S(=O)(=O)Nc2ccc(O)c(C(=O)O)c2)c1C	4.7	i	17.0*	-2.9	1.2	0.0
Oc1ccc(-c2ccccc2)cc1CN1CCCCCC1	-5.5	i	0.0	-1.7	-1.8	4.9
COc1ccccc1NC(=O)CC(=O)Nc1ccccc1OC	7.1	-0.1	1.7	-2.5	2.0	3.0
COc1ccc(-c2oc3ccc(-c4ccc(OC)nc4)cc3c2C#CC2(O)CCCCC2)cc1	31.5*	-0.9	0.1	-56.5	7.5	-3.7
Cc1cccc(NC(=S)N2CCC(NC(=O)C3CCCCC3)CC2)c1	-2.3	-0.2	0.8	-3.8	0.2	-3.7
CN1CCN(c2cc(CNC[C@H]3O[C@@H](n4cnc5c(=O)[nH]c(N)nc54)[C@H](O)[C@@H]3O)ccc2F)CC1	/	/	/	/	1.4	/
CN1CCN(C(=O)C2Cc3c(-c4cccc(F)c4)ccnc3O2)CC1 (centres undefined)	7.5	i	/	/	-2.9	/
N#CCCN(C(=O)CCl)c1cccc(Cl)c1	-2.2	-0.6	-2.4	10.4	-2.2	45.3*
Cc1c(OC(=O)CNC(=O)OC(C)(C)C)ccc2c3c(c(=O)oc12)CCC3	5.3	i	0.5	-9.8	122.0*	-15.9
COc1ccc(/C=N/Nc2nc(C(=O)O)cs2)cc1	34.3*	5.2	-1.8	6.4	0.4	-3.9
COc1cccc(Cn2c3ccc(NC(=O)CC(C)C(F)(F)F)cc3c(=O)n2C)c1 (centres undefined)	8.9	i	/	/	142.8*	/
O=C(CN1CCN(Cc2ccccc2)CC1)N/N=C\C=C/c1ccco1	43.2*	i	1.8	-2.6	0.1	0.6
CC1(C)CC(C(CCN(Cc2ccccc2)C(=O)c2ccco2)c2ccc(F)cc2)CCO1 (centres undefined)	2.3	1.4	0.0	0.5	0.7	35.4*
O=C(NCc1cccnc1)c1csc([C@@H]2C[C@H](O)[C@@H](CO)O2)n1	0.9	-0.3	/	/	0.7	/
O=c1[nH][nH]c(-c2ccccc2O)c1C(C[N+](=O)[O-])c1ccc(Br)cc1 (centres undefined)	0.0	-0.2	-1.5	-6.9	-0.8	13.5

Bioassay records (PubChem BioAssay)
